Reference: PubChem BioAssay AID1159580 (chemical genetic matrix, 2015)
The whole screen tested about 5,500 compounds, of which about 2,000 (36%) were called active. Roughly 18% stayed inconclusive and do not appear here. Cut-off read from the data, not from the text of the source: active = normalized growth mostly below about 0.91 (no sharp cut-off); inconclusive = no clear call, values can overlap the other calls; inactive = mostly above about 0.92. The list shows a part of the results.

Experiment: chemical genetic growth profiling, strain panel (AID 1159580);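 note: tested at 20 µM; growth read once vehicle control cultures reached saturation at 30 °C; 1 = growth at the plate median or of vehicle wells; lower values mean less growth of the strain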
Conditions: S. cerevisiae deletion strains, growth OD

Measured: normalized growth

CC(=O)Oc1ccc2c(c1)CCC1C2CCC2(C)C1CC(OC(C)=O)C2OC(C)=O (stereo unspecified)
active: locus YPL106C, strain sse1, active compounds read low 0.831
inactive: locus YAL021C, strain ccr4, active compounds read low 0.948 | locus YAL026C, strain drs2, active compounds read low 1.01 | locus YAL030W, strain snc1, active compounds read low 0.97 | locus YBL061C, strain skt5, active compounds read low 0.997 | locus YBR009C, strain hhf1, active compounds read low 0.985 | locus YBR023C, strain chs3, active compounds read low 0.983 | locus YBR171W, strain sec66, active compounds read low 1 | locus YBR231C, strain swc5, active compounds read low 0.982 | locus YBR279W, strain paf1, active compounds read low 0.987 | locus YCL011C, strain gbp2, active compounds read low 0.994 | locus YCL016C, strain dcc1, active compounds read low 0.978 | locus YCL069W, strain vba3, active compounds read low 0.993 | locus YCR088W, strain abp1, active compounds read low 0.992 | locus YDL005C, strain med2, active compounds read low 0.987 | locus YDL040C, strain nat1, active compounds read low 0.975 | locus YDR001C, strain nth1, active compounds read low 1.01 | locus YDR069C, strain doa4, active compounds read low 0.954 | locus YDR137W, strain rgp1, active compounds read low 0.925 | locus YDR159W, strain sac3, active compounds read low 0.902 | locus YDR195W, strain ref2 0.992 | locus YDR297W, strain sur2, active compounds read low 0.988 | locus YDR334W, strain swr1, active compounds read low 0.987 | locus YDR335W, strain msn5, active compounds read low 1.01 | locus YDR392W, strain spt3, active compounds read low 0.856 | locus YEL003W, strain gim4, active compounds read low 0.986 | locus YEL037C, strain rad23, active compounds read low 1.02 | locus YEL061C, strain CIN8 (second series), active compounds read low 1.01 | locus YER015W, strain faa2, active compounds read low 0.985 | locus YER016W, strain bim1, active compounds read low 0.973 | locus YER111C, strain swi4, active compounds read low 0.994 | locus YER155C, strain BEM2 (second series), active compounds read low 1 | locus YFR010W, strain ubp6, active compounds read low 0.997 | locus YGL167C, strain pmr1, active compounds read low 0.98 | locus YGL173C, strain kem1, active compounds read low 0.99 | locus YGL227W, strain vid30, active compounds read low 0.995 | locus YGL240W, strain doc1, active compounds read low 0.935 | locus YGL253W, strain hxk2, active compounds read low 0.997 | locus YHR013C, strain ard1, active compounds read low 0.961 | locus YHR027C, strain rpn1, active compounds read low 0.987 | locus YHR142W, strain chs7, active compounds read low 0.968 | locus YJL092W, strain hpr5, active compounds read low 1.01 | locus YJL095W, strain BCK1 (second series), active compounds read low 0.984 | locus YJL115W, strain asf1, active compounds read low 1.01 | locus YJL129C, strain trk1, active compounds read low 0.967 | locus YJL154C, strain vps35, active compounds read low 0.985 | locus YJL164C, strain tpk1, active compounds read low 0.952 | locus YJL166W, strain qcr8, active compounds read low 0.987 | locus YJL187C, strain SWE1, active compounds read low 0.99 | locus YKL160W, strain elf1, active compounds read low 0.962 | locus YKR026C, strain gcn3, active compounds read low 1.01 | locus YKR091W, strain srl3, active compounds read low 0.988 | locus YLL001W, strain dnm1, active compounds read low 1 | locus YLL026W, active compounds read low 0.964 | locus YLL041C, strain sdh2, active compounds read low 0.999 | locus YLR027C, strain aat2, active compounds read low 0.995 | locus YLR221C, strain rsa3, active compounds read low 0.978 | locus YLR258W, strain gsy2, active compounds read low 0.988 | locus YLR262C, strain YPT6 (second series), active compounds read low 0.877 | locus YLR320W, strain mms22, active compounds read low 0.943 | locus YLR342W, strain FKS1, active compounds read low 0.971 | locus YLR357W, strain rsc2, active compounds read low 0.952 | locus YLR370C, strain arc18, active compounds read low 0.989 | locus YLR384C, strain iki3, active compounds read low 0.983 | locus YML120C, strain ndi1, active compounds read low 0.997 | locus YMR058W, strain fet3, active compounds read low 1 | locus YMR125W, strain sto1, active compounds read low 1 | locus YMR129W, active compounds read low 0.995 | locus YMR205C, strain PFK2, active compounds read low 0.972 | locus YMR231W, strain pep5, active compounds read low 0.996 | locus YNL071W, strain lat1, active compounds read low 0.962 | locus YNL209W, strain ssb2, active compounds read low 0.976 | locus YNL248C, strain rpa49, active compounds read low 0.991 | locus YNL322C, strain KRE1 (second series), active compounds read low 0.966 | locus YNR049C, strain mso1, active compounds read low 1 | locus YOR001W, strain rrp6, active compounds read low 0.983 | locus YOR070C, strain gyp1, active compounds read low 0.995 | locus YOR080W, strain dia2, active compounds read low 0.987 | locus YOR083W, strain WHI5, active compounds read low 0.952 | locus YOR106W, strain vam3, active compounds read low 0.954 | locus YOR265W, strain rbl2, active compounds read low 0.996 | locus YOR270C, strain vph1, active compounds read low 0.925 | locus YOR290C, strain snf2, active compounds read low 0.97 | locus YPL051W, strain arl3, active compounds read low 0.967 | locus YPL078C, strain atp4, active compounds read low 0.987 | locus YPL240C, strain hsp82, active compounds read low 0.995
